PubChem BioAssay (EPA / NIEHS)
Activity calls are given as the source filed them. Rule for the calls: active = hit-call score of the fitted dose curve at least 0.9, where 1 is the maximum; inactive = score below 0.9.

What follows are molecules tested on urokinase plasminogen activator (uPA), PLAU (gene 5328) (assay: BSK_KF3CT_uPA: BioMAP Diversity Plus: KF3CT Assay for urokinase plasminogen activator (uPA) Biomarker Activity (AID 2283075)). Details: primary human keratinocytes with fibroblasts; actives raise or lower the signal.
How it was run: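 Skin co-culture (keratinocytes + foreskin fibroblasts), human primary; 24 h post-dose; uPA by ELISA; gain/loss fit vs DMSO baseline.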

For CC1(C)C(=O)N(Cl)C(=O)N1Cl, which outcome is on record?
Its outcome is “inactive”.

Which outcome does the source give for CCCCN1C(=O)[C@@H]([C@H](O)C2CCCCC2)NC(=O)C12CCN(Cc1ccc(Oc3ccc(C(=O)O)cc3)cc1)CC2 here?
Its outcome is “inactive”.

For Nc1ccn([C@@H]2O[C@H](CO)[C@@H](O)[C@@H]2O)c(=O)n1, which outcome is on record?
The outcome was “inactive”.

With c1ccc2cc3ccccc3cc2c1 as the molecule, how does the outcome read?
Its outcome is “inactive”.

For Cc1nccn1-c1ccc(Sc2cccc(C3(C(N)=O)CCOCC3)c2)cc1, which outcome is on record?
The outcome was “inactive”.

For CCn1nc(C)c2c1C(=O)NCC(c1ccc(O)cc1)=N2, which outcome is on record?
The outcome was “inactive”.

How did the outcome turn out when CCCCCCCCN(C)C was run?
Its outcome is “inactive”.

With CCCCCCOC(=O)CC(CC(=O)OCCCCCC)(OC(=O)CCC)C(=O)OCCCCCC as the molecule, how does the outcome read?
Its outcome is “inactive”.

O=S(=O)(O)c1ccc(N=Nc2c(O)ccc3cc(S(=O)(=O)O)ccc23)cc1 was tested. Which outcome did it give?
The outcome was “inactive”.

COc1cc(C(C)C)c2c(c1)S(=O)(=O)N(COc1cc(=O)n3cccc(OCCN4CCCCC4)c3n1)C2=O was tested. Which outcome did it give?
The outcome was “inactive”.

How did the outcome turn out when CCc1cccc(CC)c1N was run?
Its outcome is “inactive”.

Which outcome does the source give for NC(=O)NN=Cc1ccc([N+](=O)[O-])o1 here?
The outcome was “inactive”.

Which outcome does the source give for OCCOCCOCCO here?
Its outcome is “inactive”.

How did the outcome turn out when Cc1ccc(S(=O)(=O)NC(=O)NN2CCCCCC2)cc1 was run?
The outcome was “inactive”.

Which outcome does the source give for OC(CCl)CCl here?
The outcome was “inactive”.

Cn1cc[nH]c1=S was tested. Which outcome did it give?
The outcome was “inactive”.

How did the outcome turn out when CNC(C)=O was run?
The outcome was “inactive”.

Which outcome does the source give for O=C(O)c1ccc2c(c1)nc(C(=O)NC1CCN(C3CC3)CC1)n2Cc1cc(-c2ccc(Cl)s2)on1 here?
Its outcome is “inactive”.

Which outcome does the source give for CCCOc1ccc(S(=O)(=O)N2CCN(CC)CC2)cc1-c1nc2c(CC)n(Cc3ccccn3)nc2c(=O)[nH]1 here?
Its outcome is “inactive”.

How did the outcome turn out when c1ccc(C(O[C@@H]2CCCN(CCc3ccc4c(c3)OCO4)C2)c2ccccc2)cc1 was run?
Its outcome is “inactive”.

For OCC(CO)(CO)CO, which outcome is on record?
Its outcome is “inactive”.

With Cc1cccc(O)c1C as the molecule, how does the outcome read?
Its outcome is “inactive”.

For c1ccc2c(c1)-c1cccc3c1c-2cc1ccccc13, which outcome is on record?
The outcome was “inactive”.

Which outcome does the source give for OCc1ccccc1 here?
The outcome was “inactive”.

Which outcome does the source give for S=P(N1CC1)(N1CC1)N1CC1 here?
Its outcome is “inactive”.

How did the outcome turn out when COS(C)(=O)=O was run?
The outcome was “inactive”.

For OC[C@H]1O[C@@H]2O[C@H]3[C@H](O)[C@@H](O)[C@@H](O[C@H]4[C@H](O)[C@@H](O)[C@@H](O[C@H]5[C@H](O)[C@@H](O)[C@@H](O[C@H]6[C@H](O)[C@@H](O)[C@@H](O[C@H]7[C@H](O)[C@@H](O)[C@@H](O[C@H]1[C@H](O)[C@H]2O)O[C@@H]7CO)O[C@@H]6CO)O[C@@H]5CO)O[C@@H]4CO)O[C@@H]3CO, which outcome is on record?
Its outcome is “inactive”.

The molecules below were run on CD40, CD40 (gene 958) (assay: BSK_LPS_CD40: BioMAP Diversity Plus: LPS Assay for CD40 Biomarker Activity (AID 2283076)). Details: primary human HUVEC with PBMC; actives raise or lower the signal.
How it was run: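 In the LPS system of human endothelial cells with peripheral blood mononuclear cells, CD40 levels were read by ELISA 24 h post-treatment. Signal changes in either direction were fitted against the DMSO baseline, with parallel SRB protein staining.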

With CC1(C)C(=O)N(Cl)C(=O)N1Cl as the molecule, how does the outcome read?
The outcome was “inactive”.

With CCCCN1C(=O)[C@@H]([C@H](O)C2CCCCC2)NC(=O)C12CCN(Cc1ccc(Oc3ccc(C(=O)O)cc3)cc1)CC2 as the molecule, how does the outcome read?
Its outcome is “inactive”.

With Nc1ccn([C@@H]2O[C@H](CO)[C@@H](O)[C@@H]2O)c(=O)n1 as the molecule, how does the outcome read?
Its outcome is “inactive”.

With c1ccc2cc3ccccc3cc2c1 as the molecule, how does the outcome read?
The outcome was “inactive”.

For Cc1nccn1-c1ccc(Sc2cccc(C3(C(N)=O)CCOCC3)c2)cc1, which outcome is on record?
Its outcome is “inactive”.

How did the outcome turn out when CCn1nc(C)c2c1C(=O)NCC(c1ccc(O)cc1)=N2 was run?
The outcome was “inactive”.

With CCCCCCCCN(C)C as the molecule, how does the outcome read?
The outcome was “inactive”.

How did the outcome turn out when CCCCCCOC(=O)CC(CC(=O)OCCCCCC)(OC(=O)CCC)C(=O)OCCCCCC was run?
Its outcome is “inactive”.

How did the outcome turn out when O=S(=O)(O)c1ccc(N=Nc2c(O)ccc3cc(S(=O)(=O)O)ccc23)cc1 was run?
The outcome was “inactive”.

With COc1cc(C(C)C)c2c(c1)S(=O)(=O)N(COc1cc(=O)n3cccc(OCCN4CCCCC4)c3n1)C2=O as the molecule, how does the AC50 read?
Its AC50 is 6.39 µM (active).

Which outcome does the source give for CCc1cccc(CC)c1N here?
The outcome was “inactive”.

With NC(=O)NN=Cc1ccc([N+](=O)[O-])o1 as the molecule, how does the outcome read?
The outcome was “inactive”.

For OCCOCCOCCO, which outcome is on record?
Its outcome is “inactive”.

With Cc1ccc(S(=O)(=O)NC(=O)NN2CCCCCC2)cc1 as the molecule, how does the outcome read?
The outcome was “inactive”.

Which outcome does the source give for OC(CCl)CCl here?
Its outcome is “inactive”.

Cn1cc[nH]c1=S was tested. Which outcome did it give?
The outcome was “inactive”.

CNC(C)=O was tested. Which outcome did it give?
The outcome was “inactive”.

For O=C(O)c1ccc2c(c1)nc(C(=O)NC1CCN(C3CC3)CC1)n2Cc1cc(-c2ccc(Cl)s2)on1, which outcome is on record?
The outcome was “inactive”.

How did the outcome turn out when CCCOc1ccc(S(=O)(=O)N2CCN(CC)CC2)cc1-c1nc2c(CC)n(Cc3ccccn3)nc2c(=O)[nH]1 was run?
The outcome was “inactive”.

Which AC50 does the source give for c1ccc(C(O[C@@H]2CCCN(CCc3ccc4c(c3)OCO4)C2)c2ccccc2)cc1 here?
The AC50 was 29.1 µM (active).

How did the outcome turn out when OCC(CO)(CO)CO was run?
The outcome was “inactive”.

For Cc1cccc(O)c1C, which outcome is on record?
The outcome was “inactive”.

With c1ccc2c(c1)-c1cccc3c1c-2cc1ccccc13 as the molecule, how does the outcome read?
The outcome was “inactive”.

How did the outcome turn out when OCc1ccccc1 was run?
The outcome was “inactive”.

S=P(N1CC1)(N1CC1)N1CC1 was tested. Which outcome did it give?
Its outcome is “inactive”.

How did the outcome turn out when COS(C)(=O)=O was run?
The outcome was “inactive”.

For OC[C@H]1O[C@@H]2O[C@H]3[C@H](O)[C@@H](O)[C@@H](O[C@H]4[C@H](O)[C@@H](O)[C@@H](O[C@H]5[C@H](O)[C@@H](O)[C@@H](O[C@H]6[C@H](O)[C@@H](O)[C@@H](O[C@H]7[C@H](O)[C@@H](O)[C@@H](O[C@H]1[C@H](O)[C@H]2O)O[C@@H]7CO)O[C@@H]6CO)O[C@@H]5CO)O[C@@H]4CO)O[C@@H]3CO, which outcome is on record?
Its outcome is “inactive”.

Each molecule was assayed on E-selectin (Homo sapiens) (UniProt P16581) (assay: BSK_LPS_Eselectin: BioMAP Diversity Plus: LPS Assay for Eselectin Biomarker Activity (AID 2283077)). Details: primary human HUVEC with PBMC; actives raise or lower the signal.
E-selectin (Homo sapiens), sequence (P16581 whole entry, looked up): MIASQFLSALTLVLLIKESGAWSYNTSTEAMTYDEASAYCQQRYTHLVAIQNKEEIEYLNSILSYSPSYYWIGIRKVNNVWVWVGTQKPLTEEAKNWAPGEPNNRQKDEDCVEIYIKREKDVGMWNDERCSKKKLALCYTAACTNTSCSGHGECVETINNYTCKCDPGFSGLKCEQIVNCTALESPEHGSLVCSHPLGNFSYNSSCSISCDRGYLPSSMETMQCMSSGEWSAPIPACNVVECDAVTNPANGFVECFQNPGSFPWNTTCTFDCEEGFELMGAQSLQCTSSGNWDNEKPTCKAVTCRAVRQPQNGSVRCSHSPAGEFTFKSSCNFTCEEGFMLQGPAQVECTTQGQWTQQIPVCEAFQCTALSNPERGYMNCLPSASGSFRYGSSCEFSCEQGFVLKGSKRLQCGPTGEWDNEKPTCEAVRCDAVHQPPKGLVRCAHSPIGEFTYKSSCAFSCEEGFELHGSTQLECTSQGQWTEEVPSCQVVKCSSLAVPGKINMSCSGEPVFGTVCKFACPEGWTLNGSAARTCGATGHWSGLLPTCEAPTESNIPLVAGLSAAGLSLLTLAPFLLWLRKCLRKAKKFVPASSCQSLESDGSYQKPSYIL
How it was run: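 E-selectin ELISA on LPS-stimulated endothelial cell/PBMC co-cultures, read 24 h post-treatment; gains and losses fitted against DMSO. Parallel SRB staining (0.1% SRB after 10% TCA fixation, 560 nm) flags overt cytotoxicity.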

Which outcome does the source give for CC1(C)C(=O)N(Cl)C(=O)N1Cl here?
The outcome was “inactive”.

CCCCN1C(=O)[C@@H]([C@H](O)C2CCCCC2)NC(=O)C12CCN(Cc1ccc(Oc3ccc(C(=O)O)cc3)cc1)CC2 was tested. Which outcome did it give?
Its outcome is “inactive”.

For Nc1ccn([C@@H]2O[C@H](CO)[C@@H](O)[C@@H]2O)c(=O)n1, which outcome is on record?
The outcome was “inactive”.

With c1ccc2cc3ccccc3cc2c1 as the molecule, how does the outcome read?
Its outcome is “inactive”.

Which outcome does the source give for Cc1nccn1-c1ccc(Sc2cccc(C3(C(N)=O)CCOCC3)c2)cc1 here?
Its outcome is “inactive”.

CCn1nc(C)c2c1C(=O)NCC(c1ccc(O)cc1)=N2 was tested. Which outcome did it give?
Its outcome is “inactive”.

For CCCCCCCCN(C)C, which outcome is on record?
Its outcome is “inactive”.

For CCCCCCOC(=O)CC(CC(=O)OCCCCCC)(OC(=O)CCC)C(=O)OCCCCCC, which outcome is on record?
Its outcome is “inactive”.

O=S(=O)(O)c1ccc(N=Nc2c(O)ccc3cc(S(=O)(=O)O)ccc23)cc1 was tested. Which outcome did it give?
The outcome was “inactive”.

How did the AC50 turn out when COc1cc(C(C)C)c2c(c1)S(=O)(=O)N(COc1cc(=O)n3cccc(OCCN4CCCCC4)c3n1)C2=O was run?
The AC50 was 8.03 µM (active).

How did the outcome turn out when CCc1cccc(CC)c1N was run?
Its outcome is “inactive”.

NC(=O)NN=Cc1ccc([N+](=O)[O-])o1 was tested. Which outcome did it give?
The outcome was “inactive”.

For OCCOCCOCCO, which outcome is on record?
Its outcome is “inactive”.

Cc1ccc(S(=O)(=O)NC(=O)NN2CCCCCC2)cc1 was tested. Which outcome did it give?
Its outcome is “inactive”.

With OC(CCl)CCl as the molecule, how does the outcome read?
Its outcome is “inactive”.

With Cn1cc[nH]c1=S as the molecule, how does the outcome read?
Its outcome is “inactive”.

For CNC(C)=O, which outcome is on record?
Its outcome is “inactive”.

How did the outcome turn out when O=C(O)c1ccc2c(c1)nc(C(=O)NC1CCN(C3CC3)CC1)n2Cc1cc(-c2ccc(Cl)s2)on1 was run?
The outcome was “inactive”.

Which outcome does the source give for CCCOc1ccc(S(=O)(=O)N2CCN(CC)CC2)cc1-c1nc2c(CC)n(Cc3ccccn3)nc2c(=O)[nH]1 here?
The outcome was “inactive”.

Which outcome does the source give for c1ccc(C(O[C@@H]2CCCN(CCc3ccc4c(c3)OCO4)C2)c2ccccc2)cc1 here?
The outcome was “inactive”.

OCC(CO)(CO)CO was tested. Which outcome did it give?
Its outcome is “inactive”.

Cc1cccc(O)c1C was tested. Which outcome did it give?
Its outcome is “inactive”.

With c1ccc2c(c1)-c1cccc3c1c-2cc1ccccc13 as the molecule, how does the outcome read?
The outcome was “inactive”.

OCc1ccccc1 was tested. Which outcome did it give?
Its outcome is “inactive”.

How did the outcome turn out when S=P(N1CC1)(N1CC1)N1CC1 was run?
Its outcome is “inactive”.

With COS(C)(=O)=O as the molecule, how does the outcome read?
The outcome was “inactive”.

OC[C@H]1O[C@@H]2O[C@H]3[C@H](O)[C@@H](O)[C@@H](O[C@H]4[C@H](O)[C@@H](O)[C@@H](O[C@H]5[C@H](O)[C@@H](O)[C@@H](O[C@H]6[C@H](O)[C@@H](O)[C@@H](O[C@H]7[C@H](O)[C@@H](O)[C@@H](O[C@H]1[C@H](O)[C@H]2O)O[C@@H]7CO)O[C@@H]6CO)O[C@@H]5CO)O[C@@H]4CO)O[C@@H]3CO was tested. Which outcome did it give?
Its outcome is “inactive”.
